Results published in PubChem BioAssay AID588689 (Southern Research Specialized Biocontainment Screening …, 2011).
In all, about 340,000 compounds went through this assay and about 1,000 (0.29%) were called active. Rule as the data show it: inconclusive = inhibition above about 29% without an active follow-up result; inactive = below that. These entries were drawn from the full list. Results with a measured potency or affinity are listed apart.

Target: Genome polyprotein (Dengue virus type 2 (strain 16681-PDK53)) (UniProt P29991)
Sequence (P29991 whole entry, looked up): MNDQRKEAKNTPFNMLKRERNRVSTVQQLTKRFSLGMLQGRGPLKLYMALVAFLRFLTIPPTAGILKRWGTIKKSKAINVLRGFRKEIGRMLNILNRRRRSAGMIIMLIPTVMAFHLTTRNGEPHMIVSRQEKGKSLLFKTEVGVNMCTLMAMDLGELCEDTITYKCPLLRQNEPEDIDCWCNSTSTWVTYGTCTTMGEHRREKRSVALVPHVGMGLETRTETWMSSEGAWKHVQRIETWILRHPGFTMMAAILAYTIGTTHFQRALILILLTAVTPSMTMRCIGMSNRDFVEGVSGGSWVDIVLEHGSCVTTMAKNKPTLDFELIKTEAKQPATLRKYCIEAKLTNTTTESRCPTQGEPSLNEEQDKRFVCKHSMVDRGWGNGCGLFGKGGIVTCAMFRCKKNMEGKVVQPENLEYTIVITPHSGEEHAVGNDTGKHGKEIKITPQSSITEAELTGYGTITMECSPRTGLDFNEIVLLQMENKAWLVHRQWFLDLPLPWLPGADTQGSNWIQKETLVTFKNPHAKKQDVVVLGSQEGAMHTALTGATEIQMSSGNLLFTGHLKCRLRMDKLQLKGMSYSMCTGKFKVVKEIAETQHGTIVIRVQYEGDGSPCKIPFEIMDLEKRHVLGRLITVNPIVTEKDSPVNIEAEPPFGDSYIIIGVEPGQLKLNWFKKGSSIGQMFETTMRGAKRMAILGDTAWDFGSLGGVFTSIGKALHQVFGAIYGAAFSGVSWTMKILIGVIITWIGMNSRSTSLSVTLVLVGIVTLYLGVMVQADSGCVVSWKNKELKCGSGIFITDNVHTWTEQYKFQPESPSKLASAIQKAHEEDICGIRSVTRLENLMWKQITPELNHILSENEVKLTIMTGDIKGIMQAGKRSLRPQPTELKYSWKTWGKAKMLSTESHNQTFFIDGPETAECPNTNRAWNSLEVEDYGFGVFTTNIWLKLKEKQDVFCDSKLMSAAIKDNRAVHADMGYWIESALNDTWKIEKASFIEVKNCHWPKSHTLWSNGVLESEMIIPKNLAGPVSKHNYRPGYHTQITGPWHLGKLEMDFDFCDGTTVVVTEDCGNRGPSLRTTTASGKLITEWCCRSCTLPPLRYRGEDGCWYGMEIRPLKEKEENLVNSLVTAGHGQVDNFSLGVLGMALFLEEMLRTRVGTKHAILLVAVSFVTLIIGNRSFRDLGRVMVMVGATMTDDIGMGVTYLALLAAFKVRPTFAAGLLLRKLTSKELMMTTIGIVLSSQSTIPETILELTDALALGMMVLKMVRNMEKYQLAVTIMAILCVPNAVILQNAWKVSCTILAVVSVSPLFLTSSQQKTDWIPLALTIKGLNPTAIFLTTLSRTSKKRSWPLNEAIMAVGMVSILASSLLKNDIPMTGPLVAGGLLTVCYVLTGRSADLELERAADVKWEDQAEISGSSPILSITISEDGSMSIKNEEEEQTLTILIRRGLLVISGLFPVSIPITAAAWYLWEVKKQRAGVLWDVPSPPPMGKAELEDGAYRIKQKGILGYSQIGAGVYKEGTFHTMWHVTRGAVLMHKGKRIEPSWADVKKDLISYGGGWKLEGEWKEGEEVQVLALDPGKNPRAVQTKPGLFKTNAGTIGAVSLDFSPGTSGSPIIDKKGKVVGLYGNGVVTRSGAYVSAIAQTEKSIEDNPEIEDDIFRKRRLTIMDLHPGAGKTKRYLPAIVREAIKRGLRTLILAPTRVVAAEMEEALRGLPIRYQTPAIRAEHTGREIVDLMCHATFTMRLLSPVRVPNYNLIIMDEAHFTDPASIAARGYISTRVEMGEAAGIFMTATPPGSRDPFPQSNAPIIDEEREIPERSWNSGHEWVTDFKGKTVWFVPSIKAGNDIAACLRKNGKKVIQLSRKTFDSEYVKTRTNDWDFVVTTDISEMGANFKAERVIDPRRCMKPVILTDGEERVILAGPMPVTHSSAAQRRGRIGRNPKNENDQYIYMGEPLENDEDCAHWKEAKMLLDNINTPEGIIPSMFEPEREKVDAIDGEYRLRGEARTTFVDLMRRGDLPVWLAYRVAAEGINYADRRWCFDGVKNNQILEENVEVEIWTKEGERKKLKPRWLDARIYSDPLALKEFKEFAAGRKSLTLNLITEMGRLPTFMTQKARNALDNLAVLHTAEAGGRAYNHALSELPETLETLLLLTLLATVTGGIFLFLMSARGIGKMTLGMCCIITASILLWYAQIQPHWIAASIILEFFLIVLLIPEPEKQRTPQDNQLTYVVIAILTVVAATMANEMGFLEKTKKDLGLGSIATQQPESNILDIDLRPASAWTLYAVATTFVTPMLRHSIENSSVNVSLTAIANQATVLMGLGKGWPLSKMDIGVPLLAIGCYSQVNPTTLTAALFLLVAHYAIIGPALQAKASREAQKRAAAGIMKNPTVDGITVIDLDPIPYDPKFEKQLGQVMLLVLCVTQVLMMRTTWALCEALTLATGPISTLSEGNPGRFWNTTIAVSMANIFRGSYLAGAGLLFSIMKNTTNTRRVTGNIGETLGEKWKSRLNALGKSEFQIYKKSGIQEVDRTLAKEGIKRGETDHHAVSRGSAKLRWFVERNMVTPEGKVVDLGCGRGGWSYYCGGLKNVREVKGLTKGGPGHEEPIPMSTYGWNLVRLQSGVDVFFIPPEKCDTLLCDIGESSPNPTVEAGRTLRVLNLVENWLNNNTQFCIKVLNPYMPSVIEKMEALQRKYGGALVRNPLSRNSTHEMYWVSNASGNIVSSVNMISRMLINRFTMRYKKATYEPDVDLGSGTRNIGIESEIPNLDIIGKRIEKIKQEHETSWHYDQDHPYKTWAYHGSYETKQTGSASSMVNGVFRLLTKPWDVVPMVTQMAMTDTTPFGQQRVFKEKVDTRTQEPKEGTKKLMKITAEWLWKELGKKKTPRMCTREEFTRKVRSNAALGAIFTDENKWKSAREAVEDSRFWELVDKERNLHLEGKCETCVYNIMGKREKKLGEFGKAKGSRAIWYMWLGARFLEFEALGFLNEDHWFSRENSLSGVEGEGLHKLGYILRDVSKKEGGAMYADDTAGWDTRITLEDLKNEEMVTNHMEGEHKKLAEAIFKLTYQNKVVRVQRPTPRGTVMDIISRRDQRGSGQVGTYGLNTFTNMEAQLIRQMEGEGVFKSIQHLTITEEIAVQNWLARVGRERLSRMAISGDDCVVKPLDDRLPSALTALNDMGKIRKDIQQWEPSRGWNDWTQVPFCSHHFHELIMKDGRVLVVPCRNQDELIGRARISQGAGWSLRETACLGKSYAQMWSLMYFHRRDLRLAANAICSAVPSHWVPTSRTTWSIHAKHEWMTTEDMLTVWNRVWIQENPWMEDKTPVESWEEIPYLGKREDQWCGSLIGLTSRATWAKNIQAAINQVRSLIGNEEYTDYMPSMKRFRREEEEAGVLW
Assay: flavivirus cap methylation enzyme inhibition – biochemical, confirmation dose response, primary screen (AID 588689)
Details: Dengue-2 NS5 methyltransferase capping enzyme assay, at 25 µM, stronger effect = higher value

| Compound | inhibition | inhibition (measured here: pilot screen replicate inhibition) [%] |
| --- | --- | --- |
| CCc1ccc(OCC(O)CNC(C)(C)C)cc1 (stereo not given) | -2.07% (inactive) |  |
| Clc1ccc(C=Cc2ccccn2)c(Cl)c1 | 3.5% (inactive) |  |
| CCOc1ccc(/C=C/c2c([N+](=O)[O-])c(=O)n(C)c(=O)n2C)cc1 | 0.74% (inactive) |  |
| CCOc1ccc(/C=C\c2nc(O)c([N+](=O)[O-])c(=O)[nH]2)cc1OCC | -0.66% (inactive) |  |
| O=[N+]([O-])c1cccc(/C=C/c2nc[nH]c2[N+](=O)[O-])c1 | -14.1% (inactive) |  |
| O=c1[nH]c(/C=C\c2cccc(Cl)c2)nc(O)c1[N+](=O)[O-] | 15.9% (inactive) |  |
| Clc1ccc(/C=C/c2nc3ccccc3[nH]2)c(Cl)c1 | 3.38% (inactive) | -0.3 |
| O=[N+]([O-])c1cccc(/C=C/c2ccncc2)c1 | 2.32% (inactive) |  |
| Cn1c(/C=C/c2ccc(Cl)cc2Cl)c([N+](=O)[O-])c(=O)n(C)c1=O | 2.64% (inactive) |  |
| O=[N+]([O-])c1cccc(C=NN2CCCCCC2)c1 | -2.33% (inactive) |  |
| O=c1cc(O)c2sc3nc4c(c(C(F)(F)F)c3c2[nH]1)CCCCC4 | 0.88% (inactive) |  |
| Cc1cc(-c2csc(Nc3ccccn3)n2)ccc1F | -8.87% (inactive) |  |
| O=C(NCCCn1ccnc1)c1cccc(S(=O)(=O)Nc2ccccc2F)c1 | -2.82% (inactive) |  |
| COc1cccc(N=C2SC(CC(=O)Nc3ccccc3)C(=O)N2Cc2ccccn2)c1 (stereo not given) | -4.38% (inactive) |  |
| COc1ccc(-c2c(-c3cc(OC)cc(OC)c3)n(C)c3ccc(-c4ccc(OC)cc4F)cc23)cc1 | -1.04% (inactive) |  |
| O=C(CSc1nnc(-c2ccccc2)n1-c1ccccc1)N1c2ccccc2Sc2ccccc21 | -3.27% (inactive) |  |
| Cc1nc(SCC(=O)N2c3ccccc3Sc3ccccc32)n[nH]1 | -1.38% (inactive) |  |
| COCCCNCC(O)COc1cccc2[nH]c(C)cc12 (stereo not given) | 3.64% (inactive) |  |
| CC1(C)CC(CC(=O)O)(c2ccccc2)CCO1 (stereo not given) | -6.14% (inactive) |  |
| C=CCNC(=O)c1ccc(OC)cc1 | -4.57% (inactive) |  |
| Cc1ccc(S(=O)(=O)Oc2ccccc2/C=C2/SC(=O)NC2=O)cc1 | 6.22% (inactive) |  |
| O/N=C\c1ccccc1Oc1ccc(F)cc1 | -8.72% (inactive) |  |
| Cc1ccc(S(=O)(=O)Oc2ccccc2/C=C2\SC(=O)NC2=O)cc1 | 12.8% (inactive) |  |
| Cc1ccc(S(=O)(=O)Oc2ccccc2/C=N/NC(N)=S)cc1 | -0.7% (inactive) |  |
| O=C1NC(=O)C(=Cc2ccccc2)N1 | -3.98% (inactive) |  |

| Compound | inhibition | inhibition (measured here: pilot screen replicate inhibition) [%] |
| --- | --- | --- |
| Cc1ccc(S(=O)(=O)Oc2ccccc2/C=N/O)cc1 | -1.81% (inactive) |  |
| O=C(O)/C=C\c1ccccc1Oc1ccc(F)cc1 | -0.72% (inactive) |  |
| O=c1cc(Cl)c(-c2ccccc2)n[nH]1 | -1.61% (inactive) |  |
| COc1ccc(NS(=O)(=O)c2cc(NC(=O)C3CC3)ccc2N2CCOCC2)cc1 | 0% (inactive) |  |
| Cn1cnc([N+](=O)[O-])c1SCC(=O)NN | 1.55% (inactive) |  |
| COc1ccc([N+](=O)[O-])cc1N(CC(=O)NC1CCCCC1)S(C)(=O)=O | 1.47% (inactive) |  |
| COc1cccc(CN2CC(C(=O)NCCOc3ccccc3F)CCC2=O)c1 (stereo not given) | -4.36% (inactive) |  |
| O=C1Cc2cc(S(=O)(=O)N3CCNCC3)ccc2N1 | 0.77% (inactive) |  |
| O=C(c1cccc(S(=O)(=O)N2CCN(c3ccc(F)cc3)CC2)c1)N1CCCC1 | -6.98% (inactive) |  |
| CCc1nc2sc(C)c(C)c2c(=O)n1CCO | -0.54% (inactive) |  |
| N/C(=N\S(=O)(=O)c1ccccc1)c1ccc([N+](=O)[O-])cc1 | -9.13% (inactive) |  |
| O=C(Oc1ccc(NC2=C(Cl)C(=O)c3ccccc3C2=O)cc1)c1ccc([N+](=O)[O-])cc1 | 11.5% (inactive) |  |
| CC(=O)c1cc2c(cc1F)C(C)(C)CCC2(C)C | 5.57% (inactive) |  |
| COc1c2ccoc2cc2oc(C)cc(=O)c12 | -4.89% (inactive) |  |
| COc1c2occc2c(OC)c2c(=O)cc(C)oc12 | -2.99% (inactive) |  |
| Cc1ccc(CC2SC(N)=NC2=O)cc1 (stereo not given) | 0% (inactive) |  |
| CC(C)(C)NC(=O)NC(=O)CN1CCN(c2ccc(O)cc2)CC1 | 1.52% (inactive) |  |
| Cc1cc(N)n(-c2ccc(Cl)cc2)n1 | -6.66% (inactive) |  |
| Cc1cccc(-n2cnc3cc([N+](=O)[O-])ccc32)c1 | 0% (inactive) |  |
| Cc1ccc(C)c(-n2c3nc(=O)n(C)c(=O)c-3cc3ccccc32)c1 | 0% (inactive) |  |
| Cc1ccc(-n2cc3ccc([N+](=O)[O-])cc3n2)cc1 | -5.66% (inactive) |  |
| Cc1ccc(-n2c3nc(=O)[nH]c(=O)c-3cc3c(C)nn(-c4ccccc4)c32)c(C)c1 | 4.54% (inactive) |  |
| Cn1c2nc(=O)[nH]c(=O)c-2cc2ccccc21 | -2.42% (inactive) |  |
| Cc1cccc(-n2cc(-c3ccc([N+](=O)[O-])cc3)[nH]c2=S)c1 | -5.13% (inactive) |  |
